# Assay results reported in PubChem BioAssay AID651692 (Broad Institute, 2012).
# Measured potencies and affinities stand elsewhere. Values without a mark were called inactive.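 The calls were made as follows: active = fitted half-maximal concentration for loss of cell signal no higher than twice the top valid tested concentration; inconclusive = flat curve at 30 to 70% inhibition, or poor fit; inactive = flat within 30%, signal rise, or potency above limit.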
# Assay: MDA-MB-231 cell growth inhibition, dose response, cytotoxicity control for RAD54 inhibitor project, CellTiter-Glo luminescence, cherry-pick (AID 651692);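 also: 0% = median of sample compound wells and -100% = staurosporine control wells; more negative values mean stronger loss of viable cell signal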
# Conditions: MDA-MB-231 viability, 24 h; series mostly up to 26 µM; activity change, negative = growth inhibition: at the top concentration
row,SMILES,"activity change, negative = growth inhibition [%]"
1,CN(C)CCNC(=O)c1cccc(-c2cnc3c(NC=O)cc(-c4ccc(F)cc4)cn23)c1,-17.3
2,Nc1c(C(=O)NCCN2CCOCC2)c2nc3ccccc3nc2n1-c1ccc2c(c1)OCO2,-0.672
3,Cc1nc2ccccc2c2oc(C(=O)NCCN3CCCCC3C)cc12 (centres undefined),7.34
4,CN1CCN(c2nc(-c3cccnc3)nc3ccccc23)CC1,4.66
5,NC(=O)CN1CCN(CCN2C(=O)c3cccc4cccc(c34)C2=O)CC1,0.913
6,CCOc1ccc2nc(C)cc(Nc3ccc4c(c3)OCCO4)c2c1,-23.8
7,COc1cc2c(C#N)c(N3CCN(C)CC3)nc(N)c2c(N)n1,1.49
8,O=c1cc(CSc2n[nH]c(=O)n2C2CC2)c2ccc(O)cc2o1,2.63
9,CCN(CC)CCNc1ccc(CO)c2oc3cc(Cl)ccc3c(=O)c12,-9.29
10,COc1ccc2nc3cc(Cl)ccc3c(Nc3cc(CN4CCCC4)c(O)c(CN4CCCC4)c3)c2n1,11.3
11,Cc1ccnc(SCC(=O)Nc2sc3c(c2C#N)CCC(C(C)(C)C)C3)n1 (centres undefined),2.74
12,Cc1ccc2[nH]c(=O)c3cc(C(=O)NCCN4CCN(C)CC4)sc3c2c1,-2.44
13,C=CCN1C(=O)C(C)(C)Nc2ccccc21,5.24
14,CN(C)CCCNc1nc2cc(-c3ccc(C(=O)N4CCN(C)CC4)cc3)sc2c(=O)n1C,4.25
15,CCCCN(C)CCNC(=S)Nc1ccc2nc(N3CCN(CC)CC3)cc(C)c2c1,1.91
16,COc1ccccc1CNC(=O)c1cccs1,-3.64
17,CCOC(=O)Nc1c2ccccc2nc2ccccc12,7.91
18,Cc1cc2ccc3ccccc3c2cc1CN(C)C,-5.15
19,CCCN(CCC)CCCNC(=O)c1cc2c(=O)[nH]c3ccccc3c2s1,0.356
20,CC(C)CSc1ncc(-c2cccc(C(F)(F)F)c2)cn1,9.42

row,SMILES,"activity change, negative = growth inhibition [%]"
1,CCOC(=O)c1c(CN2CCCCC2)n(C)c2cc(Br)c(OC)cc12,7.42
2,c1ccc2c(c1)oc1c(Nc3ccc(CN4CCOCC4)cc3)ncnc12,2.94
3,COc1ccc(N2C(=O)CSC23CCCCC3)cc1,4.78
4,CCNC1CCC(Nc2ccnc3cc(Cl)ccc23)CC1 (centres undefined),5.14
5,Oc1ccccc1-c1nc(NCCN2CCOCC2)c2ccccc2n1,-3.97
6,COc1ccc(C(=O)Nc2ccc3nc(N4CCN(C)CC4)cc(C)c3c2)c(OC)c1,-11
7,CCN(CC)CCN1C(=O)c2cccc3cc(N)cc(c23)C1=O,5.41
8,N=c1c(C(=O)NCCN2CCOCC2)cc2c(=O)n3ccccc3nc2n1CCc1ccccc1,10.1
9,CCOC(=O)c1cnc2c(C)cccc2c1NCCCN1CCOCC1,0.77
10,CCOC(=O)c1cnc2c(C)cc(C)cc2c1NCCCN1CCOCC1,13.4
11,COc1ccc(Cl)c2sc(N(CCN(C)C)C(=O)C3=COCCO3)nc12,3.13
12,CCN(CC)CC(O)c1ccc2ccc3ccc(O)cc3c2c1 (centres undefined),-4.8
13,CN(C)C(CNC(=O)CCCN1C(=O)c2cccc3cccc(c23)C1=O)c1ccccc1 (centres undefined),13.8
14,CCN(CC)CCNC(=S)Nc1ccc2nc(N3CCN(CC)CC3)cc(C)c2c1,-7.23
15,COC(=O)c1c(NC(=O)c2ccc([N+](=O)[O-])o2)sc2c1CCN(C(C)C)C2,12.9
16,CCNC(=O)c1cc2c(=O)n3cccc(C)c3nc2n(CCc2ccccc2)c1=N,-8.42
17,N=c1n(CCN2CCCCC2)c2ccccc2n1CC(=O)c1cccc([N+](=O)[O-])c1,-13.2
18,O=C1c2cccc3cccc(c23)C(=O)N1CCCn1ccnc1,11.9
19,CN(C)CCCN(C(=O)CCOc1ccccc1)c1nc2ccc(F)cc2s1,0.41
